# From the OligoGym collection
# Target: ATG13
# Experiment: pooled miR-30 sensor sort-seq; sequence = guide strand
# Conditions: shRNA
# Also: reference of the scale not given here.
row,Sequence,sensor-assay potency score (higher = more potent)
1,TTGCTAAGTTGAACCAATCTGA,0.054
2,TTCAGTATCCTCACTACTGGAG,-0.0842
3,TTGAGAGTCTTCTACAGACGGG,-0.452
4,TTGGAGAAGATGATGAACGAGT,0.0356
5,TTCAAGACACCATATTTCCAGC,-0.751
6,TGACAGTCTGTTGTACACCGTG,-0.356
7,TATCATAACAAAGTCATCATGG,0.359
8,TTGATTTCTTTATCACACTTTT,-0.851
9,TTCAGCAGCAATGACAGTCTGT,0.524
10,TTTATCACACTTTTCATTCATT,-0.513
11,AAATTTAATAAACTTGTCCAGG,-1.15

# Target: ATG16L1
# Experiment: as above
# Conditions: shRNA
row,Sequence,sensor-assay potency score (higher = more potent)
1,TTGTAGCTGATTGTCATTCCAT,-0.0295
2,TTTTTCTCCAAATACTTCCCAA,-0.436
3,ATGAGTATCCACATTGTCCTGG,-0.348
4,TTTTGCTTCATTCATCTGCATC,-1.44
5,TATCATTGCAACTGGATCCTGC,0.235
6,TTCCCTGTGAGCACACTCCAGA,-0.634
7,TTGCAAAATCATTTGAAGCTGC,0.00437
